Screen size: about 5,500 compounds; about 2,000 (36%) were called active. Not shown: some 18% with an inconclusive outcome. The list shows a part of the results. A number with no mark means an inactive call. Cut-off read from the data, not from the text of the source: active = normalized growth mostly below about 0.91 (no sharp cut-off); inconclusive = no clear call, values can overlap the other calls; inactive = mostly above about 0.92.
Experiment: chemical genetic growth profiling, strain panel (AID 1159580);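 note: tested at 20 µM; growth read once vehicle control cultures reached saturation at 30 °C; 1 = growth at the plate median or of vehicle wells; lower values mean less growth of the strain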
Settings: S. cerevisiae deletion strains, growth OD

O=C1C2C=CC=CC2=NC(=S)N1CCN1CCC(=C(c2ccc(F)cc2)c2ccc(F)cc2)CC1 (stereo unspecified)
normalized growth (locus YAL040C, strain CLN3, hits give low values): 0.896
normalized growth (locus YCL061C, strain MRC1 (second series), hits give low values): 1.01
normalized growth (locus YDR150W, strain NUM1, hits give low values): 1
normalized growth (locus YDR363W, strain ESC2, hits give low values): 0.951
normalized growth (locus YER002W, strain NOP16, hits give low values): 1.04
normalized growth (locus YGR078C, strain PAC10, hits give low values): 0.857 (active)
normalized growth (locus YGR229C, strain SMI1, hits give low values): 0.717 (active)
normalized growth (locus YMR263W, strain SAP30, hits give low values): 0.985
normalized growth (locus YMR307W, strain GAS1, hits give low values): 0.707 (active)
normalized growth (locus YNL128W, strain TEP1, hits give low values): 1.06
normalized growth (locus YNL153C, strain GIM3, hits give low values): 0.578 (active)
normalized growth (locus YNL197C, strain WHI3, hits give low values): 1.08
normalized growth (locus YNL224C, strain SQS1, hits give low values): 1.02
normalized growth (locus YOR083W, strain WHI5 (second series), hits give low values): 0.607 (active)
normalized growth (locus YPL055C, strain LGE1, hits give low values): 1.03

CCOC(=O)c1ccc2nc(N=CNO)sc2c1
normalized growth (locus YAR019C, strain CDC15, hits give low values): 0.948
normalized growth (locus YBL105C, strain PKC1, hits give low values): 0.94
normalized growth (locus YBR135W, strain CKS1, hits give low values): 0.947
normalized growth (locus YBR136W, strain MEC1, hits give low values): 0.951
normalized growth (locus YBR160W, strain CDC28, hits give low values): 0.954
normalized growth (locus YDL017W, strain CDC7, hits give low values): 0.953
normalized growth (locus YDL028C, strain MPS1, hits give low values): 0.956
normalized growth (locus YDL101C, strain DUN1, hits give low values): 0.973
normalized growth (locus YDL108W, strain KIN28, hits give low values): 0.946
normalized growth (locus YDL132W, strain cdc53, hits give low values): 0.946
normalized growth (locus YDL214C, strain PRR2, hits give low values): 0.905
normalized growth (locus YDR052C, strain DBF4, hits give low values): 0.961
normalized growth (locus YDR054C, strain cdc34, hits give low values): 0.938
normalized growth (locus YDR226W, strain ADK1, hits give low values): 0.958
normalized growth (locus YDR477W, strain SNF1, hits give low values): 0.913
normalized growth (locus YER123W, strain YCK3, hits give low values): 0.864
normalized growth (locus YER133W, strain GLC7, hits give low values): 0.888
normalized growth (locus YFL009W, strain cdc4, hits give low values): 0.938
normalized growth (locus YFL029C, strain CAK1, hits give low values): 0.951
normalized growth (locus YFR003C, strain YPI1, hits give low values): 0.951
normalized growth (locus YFR019W, strain FAB1, hits give low values): 0.909
normalized growth (locus YFR028C, strain CDC14, hits give low values): 0.967
normalized growth (locus YGR040W, strain KSS1, hits give low values): 0.919
normalized growth (locus YGR052W, strain FMP48, hits give low values): 0.983
normalized growth (locus YGR092W, strain DBF2, hits give low values): 0.771
normalized growth (locus YHR030C, strain SLT2, hits give low values): 0.961
normalized growth (locus YHR079C, strain IRE1, hits give low values): 0.964
normalized growth (locus YHR082C, strain KSP1, hits give low values): 0.986
normalized growth (locus YHR205W, strain SCH9, hits give low values): 0.886
normalized growth (locus YIL147C, strain SLN1, hits give low values): 0.945
normalized growth (locus YJL095W, strain BCK1, hits give low values): 0.977
normalized growth (locus YJL128C, strain PBS2, hits give low values): 0.94
normalized growth (locus YJL157C, strain FAR1, hits give low values): 0.881
normalized growth (locus YJR016C, strain ILV3, hits give low values): 0.948
normalized growth (locus YJR066W, strain TOR1 (second series), hits give low values): 0.717
normalized growth (locus YJR066W, strain TOR1, hits give low values): 0.995
normalized growth (locus YKL048C, strain ELM1, hits give low values): 0.955
normalized growth (locus YKL067W, strain YNK1, hits give low values): 0.915
normalized growth (locus YKL101W, strain HSL1, hits give low values): 0.907
normalized growth (locus YKL193C, strain SDS22, hits give low values): 0.955
normalized growth (locus YKL203C, strain TOR2, hits give low values): 0.958
normalized growth (locus YLR113W, strain HOG1, hits give low values): 0.988
normalized growth (locus YLR133W, strain CKI1, hits give low values): 0.922
normalized growth (locus YLR403W, strain SFP1, hits give low values): 0.879
normalized growth (locus YML070W, strain DAK1, hits give low values): 0.892
normalized growth (locus YMR001C, strain CDC5, hits give low values): 0.951
normalized growth (locus YMR205C, strain PFK2 (second series), hits give low values): 0.931
normalized growth (locus YMR277W, strain FCP1, hits give low values): 0.963
normalized growth (locus YNL006W, strain LST8, hits give low values): 0.945
normalized growth (locus YNL020C, strain ARK1, hits give low values): 0.911
normalized growth (locus YNL161W, strain CBK1, hits give low values): 0.951
normalized growth (locus YNL183C, strain NPR1, hits give low values): 1
normalized growth (locus YNL207W, strain RIO2, hits give low values): 0.949
normalized growth (locus YNL222W, strain SSU72, hits give low values): 0.952
normalized growth (locus YNL307C, strain MCK1 (second series), hits give low values): 0.926
normalized growth (locus YOL078W, strain AVO1, hits give low values): 0.958
normalized growth (locus YOL136C, strain PFK27, hits give low values): 0.892
normalized growth (locus YOR061W, strain CKA2, hits give low values): 0.894
normalized growth (locus YOR119C, strain RIO1, hits give low values): 0.908
normalized growth (locus YOR231W, strain MKK1, hits give low values): 0.938
normalized growth (locus YOR329C, strain SCD5, hits give low values): 0.947
normalized growth (locus YPL031C, strain PHO85, hits give low values): 0.867
normalized growth (locus YPL153C, strain RAD53, hits give low values): 0.88
normalized growth (locus YPL204W, strain HRR25, hits give low values): 0.889
normalized growth (locus YPL209C, strain IPL1, hits give low values): 0.947
normalized growth (locus YPL256C, strain CLN2, hits give low values): 1.02
normalized growth (locus YPR025C, strain CCL1, hits give low values): 0.95
normalized growth (locus YPR106W, strain ISR1, hits give low values): 0.968
normalized growth (locus YPR111W, strain DBF20, hits give low values): 0.963
normalized growth (strain NNK1, hits give low values): 0.96
normalized growth (strain TSCII, hits give low values): 0.952

Source: PubChem BioAssay AID1159580 (chemical genetic matrix, 2015)
